According to PubChem BioAssay (EPA / NIEHS):
Inconclusive results are not listed. More than one record can exist for a structure, and the calls need not agree. Activity calls are given as the source filed them. How the source made its calls, unless noted: active means hit-call score of the fitted dose curve at least 0.9, where 1 is the maximum; inconclusive means response in the unintended direction; inactive means score below 0.9.

Tests used:
[1] = ATG_VDRE_CIS: Attagene CIS-FACTORIAL HepG2 Assay for human Vitamin D Receptor Element (VDRE) (AID 2282968; active means hit-call score of the fitted dose curve at least 0.9, where 1 is the maximum; inactive means score below 0.9); conditions: HepG2 VDRE cis-reporter transcription, actives raise or lower the signal
Method in brief: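 Measures endogenous factor activity through cis-element-driven reporter transcripts in transiently transfected HepG2. Cells are treated 24 h; reporter mRNA is quantified by RT-PCR and capillary electrophoresis; fitting is bidirectional.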

[2] = target: Nuclear receptor subfamily 1 group I member 3 (Homo sapiens) (UniProt Q14994); test: ATG_CAR_TRANS: Attagene TRANS-FACTORIAL HepG2 Assay for human Constitutive Androstane Receptor (CAR) (AID 2282969); conditions: HepG2 Attagene TRANS-FACTORIAL CAR reporter;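 further: activators raise reporter mRNA above DMSO so AC50 marks induction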
Method in brief: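 Signal is reporter mRNA induction relative to DMSO, measured 24 h after dosing by RT-PCR with fluorescent primer extension and capillary electrophoresis. Human HepG2 liver cells carried transiently transfected chimeric NR-Gal4/GAL4-UAS reporter constructs.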

[3] = target: X-box-binding protein 1 (Homo sapiens) (UniProt P17861); test: ATG_Xbp1_CIS: Attagene CIS-FACTORIAL HepG2 Assay for human X-box Binding Protein 1 (XBP1) (AID 2282972; active means hit-call score of the fitted dose curve at least 0.9, where 1 is the maximum; inactive means score below 0.9); conditions: HepG2 XBP1 cis-element reporter, Attagene multiplex; actives raise or lower the signal
Method in brief: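 Reporter transcripts were quantified by RT-PCR with fluorescent primer extension and capillary electrophoresis after 24 h chemical exposure. Cells: transiently transfected HepG2 carrying cis-regulated reporter constructs; data fitted bidirectionally relative to DMSO.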

[4] = ATG_M_19_TRANS: Attagene TRANS-FACTORIAL HepG2 Assay for M19 Transcription Factor (Internal Marker) (AID 2282974); conditions: HepG2 Attagene TRANS-FACTORIAL M19 internal marker reporter
Method in brief: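 Gain-of-signal in reporter mRNA, relative to DMSO, was scored from capillary electrophoresis fluorescence. HepG2 cells carried transiently transfected multiple reporter transcription units and were incubated with test chemicals for 24 h.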

[5] = ATG_GAL4_TRANS: Attagene TRANS-FACTORIAL HepG2 Assay for GAL4 (Internal Marker) (AID 2282976); conditions: HepG2 Attagene TRANS GAL4 internal marker reporter
Method in brief: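 In transfected human HepG2 liver cells dosed 24 h, GAL4 reporter mRNA serves as a baseline marker. Detection by RT-PCR with fluorescent capillary electrophoresis, activity fitted upward relative to DMSO.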

[6] = target: Bile acid receptor (Homo sapiens) (UniProt Q96RI1); test: ATG_FXR_TRANS: Attagene TRANS-FACTORIAL HepG2 Assay for Farnesoid X Receptor (FXR) (AID 2282979); conditions: HepG2 Attagene TRANS FXR-GAL4 reporter transcription;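 further: hits raise reporter mRNA above DMSO so AC50 marks FXR activation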
Method in brief: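 Reporter transcripts from transfected HepG2 cells were measured 24 h after dosing, using RT-PCR with capillary electrophoresis of 6-FAM-labelled fragments. The read-out reflects activity of exogenous FXR-Gal4 chimera on GAL4-UAS units, with induction relative to DMSO.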

[7] = target: Hepatocyte nuclear factor 4-alpha (Homo sapiens) (UniProt P41235); test: ATG_HNF4a_TRANS: Attagene TRANS-FACTORIAL HepG2 Assay for human Hepatocyte Nuclear Factor 4 alpha (HNF4a) (AID 2282982); conditions: HepG2 HNF4a transactivation reporter, mRNA readout
Method in brief: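 Multiplexed reporter assay: transfected HepG2, 24 h exposure, total RNA → oligo(dT) RT → PCR → 6-FAM extension → HpaI digest → CE fluorescence. DMSO = negative control.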

[8] = ATG_M_32_TRANS: Attagene TRANS-FACTORIAL HepG2 Assay for M32 Transcription Factor (Internal Marker) (AID 2282984); conditions: HepG2 Attagene TRANS M32 internal marker reporter;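 further: transcript level of a background control reporter unit measured by RT-PCR and capillary electrophoresis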
Method in brief: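 Cell-based TRANS-format assay in HepG2: exogenous chimeric GAL4 reporter units transiently expressed, compounds applied 24 h. Reporter mRNA detected by RT-PCR plus capillary electrophoresis; this readout is an internal background marker.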

[9] = target: Transcriptional activator Myb (Homo sapiens) (UniProt P10242); test: ATG_Myb_CIS: Attagene CIS-FACTORIAL HepG2 Assay for human Myeloblastosis (Myb) Proto-Oncogene Transcription Factor (AID 2282986; active means hit-call score of the fitted dose curve at least 0.9, where 1 is the maximum; inactive means score below 0.9); conditions: HepG2 Attagene CIS-FACTORIAL Myb reporter transcription; actives raise or lower the signal
Method in brief: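 Multiplexed cis-reporter system in HepG2: transient transfection, 24 h treatment, mRNA readout by RT-PCR and capillary electrophoresis. Both increases and decreases are scored versus DMSO negative control.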

[10] = target: Nuclear respiratory factor 1 (Homo sapiens) (UniProt Q16656); test: ATG_NRF1_CIS: Attagene CIS-FACTORIAL HepG2 Assay for human Nuclear Respiratory Factor 1 (NRF1) Orphan Gene (AID 2282987; active means hit-call score of the fitted dose curve at least 0.9, where 1 is the maximum; inactive means score below 0.9); conditions: HepG2 NRF1 cis-element reporter, Attagene multiplex; actives raise or lower the signal
Method in brief: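 Endogenous factor activity was captured via cis-element-driven reporter transcripts in HepG2 cells. Following 24 h chemical treatment, transcripts were quantified by RT-PCR and capillary electrophoresis.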

[11] = ATG_NFI_CIS: Attagene CIS-FACTORIAL HepG2 Assay for human Nuclear Factor I (NFI) (AID 2282989; active means hit-call score of the fitted dose curve at least 0.9, where 1 is the maximum; inactive means score below 0.9); conditions: HepG2 cis-regulatory reporter, NFI response element transcription; actives raise or lower the signal
Method in brief: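 Read-out: reporter mRNA via RT-PCR plus capillary electrophoresis with fluorescence detection. Transiently transfected HepG2 (endogenous TF activity on cis promoters), 24 h compound exposure; gain or loss of signal fitted against DMSO.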

[12] = target: Estrogen receptor (Homo sapiens) (UniProt P03372); test: ATG_ERa_TRANS: Attagene TRANS-FACTORIAL HepG2 Assay for human Estrogen Receptor alpha (ERa) (AID 2282970); conditions: HepG2 Attagene TRANS ERa GAL4 reporter, mRNA
Method in brief: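 Reporter transcripts were measured 24 h after dosing by RT-PCR with fluorescent primer extension and capillary electrophoresis. The system is transiently transfected HepG2 expressing exogenous NR-Gal4 chimeras driving GAL4-UAS reporters; DMSO is the baseline.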

[13] = target: Glucocorticoid receptor (Homo sapiens) (UniProt P04150); test: ATG_GR_TRANS: Attagene TRANS-FACTORIAL HepG2 Assay for human Glucocorticoid Receptor (GR) (AID 2282978); conditions: HepG2 Attagene TRANS GR reporter, mRNA transcription;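 further: activators score as hits since higher reporter transcript over DMSO is fitted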
Method in brief: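 HepG2 transient transfection, multiple reporter units, GAL4-UAS under NR-GAL4 chimera control. 24 h treatment. Reporter mRNA by RT-PCR/CE fluorescence, DMSO as negative control.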

[14] = target: Oxysterols receptor LXR-beta (Homo sapiens) (UniProt P55055); test: ATG_LXRb_TRANS: Attagene TRANS-FACTORIAL HepG2 Assay for human Liver X Receptor beta (LXRb) (AID 2282981); conditions: HepG2 Attagene TRANS GAL4-LXRb reporter, mRNA
Method in brief: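 After 24 h of chemical treatment, transfected HepG2 cells yield total RNA; reporter cDNA is PCR-amplified, FAM-labelled, HpaI-cut and run on capillary electrophoresis. Signal reflects chimeric LXRb-Gal4 activity on GAL4-UAS reporters.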

[15] = ATG_M_06_TRANS: Attagene TRANS-FACTORIAL HepG2 Assay for M06 Transcription Factor (Internal Marker) (AID 2282983); conditions: HepG2 Attagene TRANS M06 internal marker reporter;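 further: reporter transcript level by RT-PCR then capillary electrophoresis fluorescence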
Method in brief: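 Background-control reporter readout: after 24 h chemical exposure of transiently transfected HepG2 (GAL4-UAS reporter units), mRNA quantified by RT-PCR with fluorescent labeling and capillary electrophoresis. Gain-of-signal fitting against DMSO baseline.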

[16] = target: Nuclear receptor subfamily 4 group A member 2 (Homo sapiens) (UniProt P43354); test: ATG_NURR1_TRANS: Attagene TRANS-FACTORIAL HepG2 Assay for human Nuclear Receptor Related Protein 1 (NURR1) (AID 2282985); conditions: HepG2 Attagene TRANS reporter, mRNA readout
Method in brief: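 Measures transcriptional activation by an exogenous NR-Gal4 chimera in transfected HepG2 liver cells. After 24 h, reporter RNA is reverse-transcribed, amplified and resolved by capillary electrophoresis; DMSO defines baseline.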

[17] = target: Estrogen-related receptor gamma (Homo sapiens) (UniProt P62508); test: ATG_ERRg_TRANS: Attagene TRANS-FACTORIAL HepG2 Assay for human Estrogen-Related Receptor gamma (ERRg) (AID 2282977); conditions: HepG2 Attagene TRANS reporter, ERRg transactivation;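 further: hits increase reporter signal over DMSO so potencies reflect activators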
Method in brief: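 Readout: fluorescent reporter-mRNA fragments resolved by capillary electrophoresis after RT-PCR and HpaI cut. Cells: transiently transfected HepG2 carrying GAL4-UAS reporters driven by exogenous NR-Gal4 chimeras, dosed 24 h. Activity fitted upward relative to DMSO baseline.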

[18] = target: Oxysterols receptor LXR-alpha (Homo sapiens) (UniProt Q13133); test: ATG_LXRa_TRANS: Attagene TRANS-FACTORIAL HepG2 Assay for human Liver X Receptor alpha (LXRa) (AID 2282980); conditions: HepG2 Attagene TRANS reporter, LXRa transactivation
Method in brief: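 Chemical-induced reporter mRNA measured by RT-PCR with fluorescent labelling and capillary electrophoresis after 24 h dosing of transiently transfected HepG2 cells expressing exogenous NR-Gal4 chimeras; increases scored against DMSO baseline.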

[19] = target: Steroid hormone receptor ERR1 (Homo sapiens) (UniProt P11474); test: ATG_ERRa_TRANS: Attagene TRANS-FACTORIAL HepG2 Assay for human Estrogen-Related Receptor alpha (ERRa) (AID 2282971); conditions: HepG2 Attagene TRANS reporter, ERRa transactivation
Method in brief: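 Reporter transcripts from ERRa-Gal4 chimera activity measured in transiently transfected human HepG2 cells 24 hours after dosing, using RT-PCR with 6-FAM primer extension, HpaI digestion and capillary electrophoresis; DMSO is baseline.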

Measured: AC50

Sequence of Nuclear respiratory factor 1 (Homo sapiens) (Q16656 whole entry, looked up): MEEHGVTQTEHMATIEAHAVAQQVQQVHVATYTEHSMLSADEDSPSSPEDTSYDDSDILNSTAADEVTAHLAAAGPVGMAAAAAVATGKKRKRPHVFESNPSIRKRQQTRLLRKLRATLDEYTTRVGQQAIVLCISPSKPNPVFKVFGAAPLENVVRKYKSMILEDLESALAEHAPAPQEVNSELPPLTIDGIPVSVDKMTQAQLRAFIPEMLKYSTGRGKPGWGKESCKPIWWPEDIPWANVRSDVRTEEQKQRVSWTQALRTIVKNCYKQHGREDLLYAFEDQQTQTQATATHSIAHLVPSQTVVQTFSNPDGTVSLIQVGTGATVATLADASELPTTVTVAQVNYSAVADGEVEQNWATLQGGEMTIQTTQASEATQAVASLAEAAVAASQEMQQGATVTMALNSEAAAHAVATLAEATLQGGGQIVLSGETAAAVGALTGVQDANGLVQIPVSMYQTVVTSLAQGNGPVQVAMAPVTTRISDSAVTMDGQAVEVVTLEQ
Sequence of Nuclear receptor subfamily 1 group I member 3 (Homo sapiens) (Q14994 whole entry, looked up, the tested form may be a part): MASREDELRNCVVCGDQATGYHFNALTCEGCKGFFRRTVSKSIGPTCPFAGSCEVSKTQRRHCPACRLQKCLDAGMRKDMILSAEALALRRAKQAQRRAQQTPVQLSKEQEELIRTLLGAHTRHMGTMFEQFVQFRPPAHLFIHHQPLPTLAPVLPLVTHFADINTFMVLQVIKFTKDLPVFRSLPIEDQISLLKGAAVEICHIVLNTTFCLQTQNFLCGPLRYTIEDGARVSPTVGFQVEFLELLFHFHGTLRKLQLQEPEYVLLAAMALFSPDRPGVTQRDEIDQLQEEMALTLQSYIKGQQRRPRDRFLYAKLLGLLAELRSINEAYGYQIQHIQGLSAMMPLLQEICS
Sequence of Hepatocyte nuclear factor 4-alpha (Homo sapiens) (P41235 whole entry, looked up): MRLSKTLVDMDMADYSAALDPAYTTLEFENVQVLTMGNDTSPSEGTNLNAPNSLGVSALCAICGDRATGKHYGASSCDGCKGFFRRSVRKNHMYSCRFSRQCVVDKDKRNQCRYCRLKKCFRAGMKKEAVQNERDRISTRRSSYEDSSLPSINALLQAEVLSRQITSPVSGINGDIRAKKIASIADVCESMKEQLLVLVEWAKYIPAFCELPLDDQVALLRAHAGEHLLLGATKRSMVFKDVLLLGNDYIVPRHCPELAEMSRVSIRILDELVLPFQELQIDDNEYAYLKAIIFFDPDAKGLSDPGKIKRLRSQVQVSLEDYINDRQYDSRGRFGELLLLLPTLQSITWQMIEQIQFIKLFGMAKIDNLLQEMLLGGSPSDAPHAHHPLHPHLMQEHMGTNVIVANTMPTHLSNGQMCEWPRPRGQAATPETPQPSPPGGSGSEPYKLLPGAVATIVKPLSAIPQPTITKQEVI
Sequence of Bile acid receptor (Homo sapiens) (Q96RI1 whole entry, looked up, the tested form may be a part): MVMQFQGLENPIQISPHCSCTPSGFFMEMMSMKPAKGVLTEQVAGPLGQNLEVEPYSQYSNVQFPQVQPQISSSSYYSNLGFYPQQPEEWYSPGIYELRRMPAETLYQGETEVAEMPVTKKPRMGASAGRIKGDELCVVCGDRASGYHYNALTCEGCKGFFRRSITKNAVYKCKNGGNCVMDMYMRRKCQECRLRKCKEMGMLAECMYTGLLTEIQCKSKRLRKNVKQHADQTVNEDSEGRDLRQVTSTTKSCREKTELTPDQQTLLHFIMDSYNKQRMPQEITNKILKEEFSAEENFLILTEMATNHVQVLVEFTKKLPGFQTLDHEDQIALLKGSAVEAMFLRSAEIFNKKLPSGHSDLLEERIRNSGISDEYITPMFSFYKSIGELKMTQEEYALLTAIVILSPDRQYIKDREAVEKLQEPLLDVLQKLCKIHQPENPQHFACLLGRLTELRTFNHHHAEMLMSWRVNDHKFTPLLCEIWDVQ
Sequence of X-box-binding protein 1 (Homo sapiens) (P17861 whole entry, looked up): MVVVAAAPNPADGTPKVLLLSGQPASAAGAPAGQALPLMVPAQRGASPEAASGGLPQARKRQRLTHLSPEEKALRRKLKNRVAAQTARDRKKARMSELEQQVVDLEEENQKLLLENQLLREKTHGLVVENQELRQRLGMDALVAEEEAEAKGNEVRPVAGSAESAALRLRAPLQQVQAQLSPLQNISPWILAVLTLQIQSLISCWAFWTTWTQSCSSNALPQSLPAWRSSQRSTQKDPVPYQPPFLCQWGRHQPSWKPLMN
Sequence of Oxysterols receptor LXR-alpha (Homo sapiens) (Q13133 whole entry, looked up, the tested form may be a part): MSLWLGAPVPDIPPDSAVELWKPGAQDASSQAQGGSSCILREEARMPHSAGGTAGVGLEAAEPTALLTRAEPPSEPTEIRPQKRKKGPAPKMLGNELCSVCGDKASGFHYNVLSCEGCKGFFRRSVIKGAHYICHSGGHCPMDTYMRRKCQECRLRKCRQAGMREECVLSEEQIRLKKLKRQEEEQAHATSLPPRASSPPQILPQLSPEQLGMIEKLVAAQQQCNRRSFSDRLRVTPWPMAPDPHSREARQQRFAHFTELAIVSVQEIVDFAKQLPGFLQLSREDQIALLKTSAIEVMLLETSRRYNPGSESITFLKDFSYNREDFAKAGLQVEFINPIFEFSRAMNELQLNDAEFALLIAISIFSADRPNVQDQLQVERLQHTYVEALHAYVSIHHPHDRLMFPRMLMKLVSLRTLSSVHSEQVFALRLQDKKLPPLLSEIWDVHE
Sequence of Transcriptional activator Myb (Homo sapiens) (P10242 whole entry, looked up): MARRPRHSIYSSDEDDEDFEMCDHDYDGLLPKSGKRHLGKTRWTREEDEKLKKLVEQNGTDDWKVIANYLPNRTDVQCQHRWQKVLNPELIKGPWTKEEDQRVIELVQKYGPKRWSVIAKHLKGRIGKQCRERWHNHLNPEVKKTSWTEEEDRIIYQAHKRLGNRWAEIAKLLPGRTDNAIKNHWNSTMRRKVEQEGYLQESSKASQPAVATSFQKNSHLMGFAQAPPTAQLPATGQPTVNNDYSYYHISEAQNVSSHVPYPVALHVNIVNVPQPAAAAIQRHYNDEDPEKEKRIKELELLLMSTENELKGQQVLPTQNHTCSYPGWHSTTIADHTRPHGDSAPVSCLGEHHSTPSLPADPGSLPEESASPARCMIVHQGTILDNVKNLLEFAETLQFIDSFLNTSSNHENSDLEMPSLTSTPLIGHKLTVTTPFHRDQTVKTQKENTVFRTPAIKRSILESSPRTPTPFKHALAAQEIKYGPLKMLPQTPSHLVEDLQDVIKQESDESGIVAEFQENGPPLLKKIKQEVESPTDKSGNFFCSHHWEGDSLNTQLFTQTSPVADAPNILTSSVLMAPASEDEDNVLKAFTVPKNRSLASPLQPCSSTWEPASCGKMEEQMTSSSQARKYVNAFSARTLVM
Sequence of Oxysterols receptor LXR-beta (Homo sapiens) (P55055 whole entry, looked up, the tested form may be a part): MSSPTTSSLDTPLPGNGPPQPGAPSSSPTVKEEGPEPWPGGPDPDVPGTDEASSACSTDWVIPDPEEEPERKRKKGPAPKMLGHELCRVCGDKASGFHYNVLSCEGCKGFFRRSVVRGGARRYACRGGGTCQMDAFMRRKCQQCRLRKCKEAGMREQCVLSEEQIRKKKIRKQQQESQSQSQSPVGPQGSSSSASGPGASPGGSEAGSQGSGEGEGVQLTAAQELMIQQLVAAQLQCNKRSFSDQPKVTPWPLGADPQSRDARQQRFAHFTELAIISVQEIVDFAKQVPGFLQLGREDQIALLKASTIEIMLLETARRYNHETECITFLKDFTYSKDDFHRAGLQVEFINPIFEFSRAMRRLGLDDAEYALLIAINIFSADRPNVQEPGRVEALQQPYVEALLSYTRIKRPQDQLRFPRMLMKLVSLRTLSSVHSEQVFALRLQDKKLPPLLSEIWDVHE
Sequence of Nuclear receptor subfamily 4 group A member 2 (Homo sapiens) (P43354 whole entry, looked up, the tested form may be a part): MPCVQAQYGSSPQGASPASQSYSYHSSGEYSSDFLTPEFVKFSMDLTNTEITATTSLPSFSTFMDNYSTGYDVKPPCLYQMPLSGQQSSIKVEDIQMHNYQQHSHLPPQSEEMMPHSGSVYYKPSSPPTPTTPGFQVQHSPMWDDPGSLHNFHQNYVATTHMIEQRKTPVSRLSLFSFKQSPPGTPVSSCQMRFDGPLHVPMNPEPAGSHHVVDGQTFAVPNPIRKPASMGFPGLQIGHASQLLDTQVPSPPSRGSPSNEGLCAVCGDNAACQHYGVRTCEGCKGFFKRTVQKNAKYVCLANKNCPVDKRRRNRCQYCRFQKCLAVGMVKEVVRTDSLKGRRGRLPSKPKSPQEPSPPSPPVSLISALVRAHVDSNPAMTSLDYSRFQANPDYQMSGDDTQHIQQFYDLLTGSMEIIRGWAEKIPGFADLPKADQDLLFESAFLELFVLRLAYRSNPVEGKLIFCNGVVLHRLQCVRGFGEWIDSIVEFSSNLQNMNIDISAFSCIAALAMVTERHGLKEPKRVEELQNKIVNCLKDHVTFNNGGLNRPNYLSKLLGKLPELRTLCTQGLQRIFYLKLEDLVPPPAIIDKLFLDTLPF
Sequence of Glucocorticoid receptor (Homo sapiens) (P04150 whole entry, looked up, the tested form may be a part): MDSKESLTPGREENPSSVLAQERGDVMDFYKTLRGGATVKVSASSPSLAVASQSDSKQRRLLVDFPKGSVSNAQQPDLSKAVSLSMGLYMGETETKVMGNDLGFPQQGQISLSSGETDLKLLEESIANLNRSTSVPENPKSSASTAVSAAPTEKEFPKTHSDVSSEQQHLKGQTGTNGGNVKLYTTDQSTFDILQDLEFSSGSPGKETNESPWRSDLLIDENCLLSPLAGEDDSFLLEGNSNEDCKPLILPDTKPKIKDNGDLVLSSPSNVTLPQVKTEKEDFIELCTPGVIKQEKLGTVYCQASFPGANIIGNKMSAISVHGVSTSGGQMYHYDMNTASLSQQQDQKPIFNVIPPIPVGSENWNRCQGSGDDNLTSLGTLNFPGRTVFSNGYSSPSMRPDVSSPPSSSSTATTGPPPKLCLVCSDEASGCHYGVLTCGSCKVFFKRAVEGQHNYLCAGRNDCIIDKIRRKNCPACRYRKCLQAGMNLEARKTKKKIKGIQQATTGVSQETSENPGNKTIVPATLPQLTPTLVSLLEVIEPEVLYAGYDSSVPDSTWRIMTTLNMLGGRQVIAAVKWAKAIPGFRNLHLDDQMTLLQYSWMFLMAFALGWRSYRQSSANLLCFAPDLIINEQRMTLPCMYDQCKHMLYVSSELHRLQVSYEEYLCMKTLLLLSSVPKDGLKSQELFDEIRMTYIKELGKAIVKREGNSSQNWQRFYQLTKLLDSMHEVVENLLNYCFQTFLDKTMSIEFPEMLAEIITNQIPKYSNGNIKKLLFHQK

C=Cc1ccc(O)c(OC)c1
inactive: [2] | [3] | [4] | [5] | [6] | [7] | [8] | [9] | [10] | [11]
active: [1] 44.7 µM

CC1CCC(CO)CC1 (centres undefined)
active: [12] 62.4 µM
inactive: [1] | [12] | [4] | [13] | [14] | [7] | [15] | [8] | [16] | [9] | [10] | [11]

NCc1cccc(CN)c1
not listed: [4] | [7] | [12] | [14] | [15] | [17] | [18] | [19]
inactive: all other assays above

CC(C)[C@@H]1CC[C@@H](C)C[C@H]1O
not listed: [12] | [13] | [14] | [15] | [16] | [17] | [18] | [19]
inactive: all other assays above

CCCCCc1ccc(O)cc1
inactive: [1] | [2] | [3] | [6] | [7] | [15] | [16] | [9] | [10] | [11]

C=CCOCC(CO)(CO)CO
not listed: [5] | [12] | [14] | [15] | [16] | [19]
inactive: all other assays above

O=C(F)C(F)(F)C(F)(F)C(F)(F)C(=O)F
not listed: [4] | [6] | [12] | [13] | [14] | [17] | [18] | [19]
inactive: all other assays above

C[N+](C)(CCCNS(=O)(=O)CCC(F)(F)C(F)(F)C(F)(F)C(F)(F)C(F)(F)C(F)(F)F)CC(=O)[O-]
not listed: [4] | [5] | [12] | [15]
inactive: all other assays above

CC(=O)CC(C)C
not listed: [4] | [5] | [8] | [12] | [13] | [16] | [17]
inactive: all other assays above

O=S(=O)(O)c1ccc2cc(O)ccc2c1
inactive: [1] | [2] | [3] | [13] | [7] | [15] | [8] | [9] | [11]

c1ccc(CNc2ncnc3c2ncn3C2CCCCO2)cc1 (centres undefined)
active: [1] 22.9 µM
not listed: [4] | [5] | [12] | [15] | [17] | [19]
inactive: all other assays above
